Assay results as given in PubChem BioAssay (NCI).
About 83,000 compounds went through this panel and 20% of them were active in at least one assay; those are over-represented in the sample as a whole.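 In brief: 96-well plates, 48 h treatment, single concentration, percent growth endpoint.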 A number with no mark means an inactive call. Calls of active or inactive are those of the source. The calls were made as follows: active = growth percent below 10; inactive = the rest.

Key:
Assay in all cases: NCI-60 one-dose screen, 48 h (100 = growth as untreated, 0 = no growth, -100 = all killed)
[1] = system: DU-145 prostate; conditions: 10 µM
[2] = system: K-562 leukemia; conditions: 10 µM
[3] = system: MALME-3M melanoma; conditions: 10 µM
[4] = system: MDA-MB-231 breast; conditions: 10 µM
[5] = system: RXF 393 renal; conditions: 10 µM
[6] = system: SF-268 CNS; conditions: 10 µM
[7] = system: SF-295 CNS; conditions: 10 µM
[8] = system: SF-539 CNS; conditions: 10 µM
[9] = system: UACC-257 melanoma; conditions: 10 µM
[10] = system: M14 melanoma; conditions: 10 µM
[11] = system: HCT-15 colon; conditions: 10 µM
[12] = system: HT29 colon; conditions: 10 µM
[13] = system: SNB-75 CNS; conditions: 10 µM
[14] = system: SNB-19 CNS; conditions: 10 µM
[15] = system: U251 CNS; conditions: 10 µM
[16] = system: PC-3 prostate; conditions: 10 µM
[17] = system: SK-MEL-5 melanoma; conditions: 10 µM
[18] = system: UACC-62 melanoma; conditions: 10 µM unless noted
[19] = system: LOX IMVI melanoma; conditions: 10 µM
[20] = system: SK-MEL-28 melanoma; conditions: 10 µM

SMILES	growth [1]	growth [2]	growth [3]	growth [4] [%]	growth [5] [%]	growth [6] [%]	growth [7]	growth [8]	growth [9]	growth [10]	growth [11]	growth [12]	growth [13]	growth [14] [%]	growth [15] [%]	growth [16] [%]	growth [17]	growth [18]	growth [19]	growth [20] [%]
CC1SC(N)=NC1=O (centres undefined)	117%	112%	108%	112	120	110	102%	106%	110%	103%	114%	128%	103%	109	113	106	113%	100%	104%	112
C=CCNC(=O)c1ccc(OC)cc1	124%	105%	117%	104	111	126	115%	100%	97.6%	100%	108%	129%	117%	92.1	101	104	103%	99.1%	111%	144
N#Cc1ccc(NC(=O)Nc2cccc(C#N)c2)cc1	116%	46.1%	121%	92.1	99.3	112	89.3%	93.9%	89.2%	98.1%	67.4%	97.3%	97.8%	103	91.8	57.3	81.8%	93.7%	91.6%	108
COc1cc(C(N)=O)cc(OC)c1OC	112%	112%	110%	105	119	101	100%	98.9%	102%	107%	101%	102%	86.6%	99.2	96.5	106	106%	94.2%	104%	116
NC(N)=Nc1cc2ccccc2c2ccccc12	84.9%	62.3%	76.2%	80.1	78.8	82.6	55.9%	89.1%	1.37% (active)	85%	85.7%	65.3%	57%	82.2	79.4	61.5	85.9%	75%	74.9%	88.3
O=C(O)/C=C/c1ccc2c(c1)CCC2	118%	86.9%	121%	118	106	116	98.9%	106%	97.8%	106%	99.5%	104%	100%	105	99.3	103	105%	103%	102%	104
CCC(=O)Oc1ccc(OC)cc1	98.3%	107%	89.1%	103	116	102	118%	101%	108%	104%	105%	105%	90.7%	104	98.3	110		99.8%	105%	112
O=C(/C=C/C(=O)c1ccccc1)c1ccccc1	115%	41.9%	131%	110	118	107	99%	114%	119%	111%	79.2%	100%	104%	109	93.6	125	105%	93.4%	92.1%	117
COC(=O)c1ccc(NC(=O)CCl)cc1	103%	70.9%	79.9%	64.9	95.7	89.5	69.3%	96.7%	60.4%	90.4%	61.7%	76.3%	83%	92.7	26.2	78.2	80.6%	72.2%	-19.8% (active)	101
O=C1c2ccccc2C(=O)c2c1ccc(C(=O)O)c2[N+](=O)[O-]	107%	77.3%	98.1%	79	128	111	105%	96%	105%	87.2%	105%	93.8%	91.2%	109	99.6	94.8		106%	88.4%	101
Oc1ccc(Cc2ccccc2)c2cccnc12	28.9%	13.3%	-0.436% (active)	31	14.6	20	32.4%	11.8%	1.27% (active)	-29.8% (active)	29.2%	84.3%	21.3%	19.6	12.6	23.4		-14% (active)	4.75% (active)	32.2
COc1cc(/C=N\Nc2ccccc2)ccc1OC(=O)c1ccccc1	55.3%	12%	89.5%	86.3	100	57.5	50.5%	24.4%	81.8%	60.2%	24.4%	72.5%	85.4%	108	81.5	49.8	74.7%	24.4%	3.86% (active)	87.6
COC(=O)C(O)c1ccccc1 (centres undefined)	114%	101%	134%	91	111	102	139%	98%	116%	105%	105%	122%	93%	102	104	94.6		94.1%	107%	103
CCCCNC1(C#N)CCN(Cc2ccccc2)CC1	135%	114%	94.7%	104	107	129	97.2%	99.8%	107%	76.6%	108%	106%	84.2%	91.1	101	96.1	107%	95%	99.7%	102
CC(=Nc1ccccc1)C1=C(O)C(Cc2cccc(F)c2)NC1=O (centres undefined)	-37.9% (active)	5.47% (active)	39.8%	25.9	41.7	31.1	-5.61% (active)	-17.5% (active)	40.6%	7.5% (active)	8.21% (active)	-12.1% (active)	78.3%	36.2	10.8	19.2	1.57% (active)	32.9%	5.05% (active)	63.5
O=C(O)C(O)c1ccccc1 (centres undefined)	106%	111%	99.9%	107	102	98.8	107%	94%	102%	97.8%	113%	115%	94.8%	108	103	97.3		107%	94.2%	107
O=[N+]([O-])c1ccc(S(=O)(=O)NN=C2CCCCC2)cc1	121%	111%	101%	108	117	116	97.8%	109%	95.6%	106%	115%	107%	87.8%	99.8	111	96.8		117%	95%	110

SMILES	growth [1]	growth [2]	growth [3]	growth [4] [%]	growth [5] [%]	growth [6] [%]	growth [7]	growth [8]	growth [9]	growth [10]	growth [11]	growth [12]	growth [13]	growth [14] [%]	growth [15] [%]	growth [16] [%]	growth [17]	growth [18]	growth [19]	growth [20] [%]
CCOC(=O)Nc1cc2c(c(N)n1)N=C(c1ccccc1)CO2	10.6%	10.1%	64.8%	13.6	27.3	38.4	17%	1.93% (active)	86.4%	15.4%	6.55% (active)	12.2%	33.5%	37.3	21.8	29.9	10.2%	34.9%	28.5%	47.6
CCOC(=O)c1cc2cccc(OC)c2oc1=O	123%	99%	115%	107	122	111	130%	107%	98.2%	99.4%	97.3%	113%	99.5%	105	105	106	105%	89.8%	104%	116
Cc1c(C(=O)O)c(=O)n(-c2ccccc2)n1C	118%	108%	163%	118	119	119	91.4%	119%	93.8%	104%	107%	112%	109%	111	115	101	113%	108%	99.5%	122
NC(C(=O)O)C(O)c1ccco1 (centres undefined)	115%	105%	98.6%	117	105	116	108%	110%	102%	105%	99.1%	120%	106%	114	102	96	104%	113%	103%	107
O=C(O)c1ccnc(Br)c1	111%	109%	107%	115	106	107	100%	97.5%	104%	107%	106%	110%	89.5%	103	100	86.1	93.5%	106%	107%	111
N#C/C(=C\c1cc(O)c(O)c(O)c1)C(N)=O	93.6%	71.9%	115%	102	99.6	107	87.7%	94%	105%	92.2%	88.6%	103%	-17.7% (active)	101	93	46.5		98.1%	92.3%	
CC1CC(O)C2C3(C)CCCC2(COC3=O)C12CCC1(CCOC1=O)O2 (centres undefined)	105%	127%	116%	126	114	107	131%	101%	114%	96.8%	102%	109%	96.4%	108	102	94	111%	114%	107%	111
COC(=O)c1ccc(C(C)C)cc1	105%	116%	99.9%	113	122	101	100%	102%	90.9%	88.6%	96.2%	107%	103%	103	98.6	90.6	104%	99.4%	95%	110
O=[N+]([O-])c1cccc(N=Nc2ccc(O)cc2O)c1	95.2%	17.7%	65.8%	76.5	83.5	83.4	95.7%	89.7%	72.5%	97%	48%	86.2%	69.7%	78.2	63.7	58.5	74.2%		81.1%	99.1
CCOC(=O)C(O)C(O)C(=O)OCC (centres undefined)	106%	102%	106%	110	125	102	104%	109%	106%	104%	99.1%	105%	99%	103	102	98		102%	99.8%	
O=C(/C(=N/O)c1ccccc1)c1ccccc1	111%	120%	82%	98.5	102	100	94.4%	104%	97%	108%	96.8%	117%	85.4%	100	94.6	94.9	97.4%	88.3%	105%	105
Cc1ccc(C(=O)N/N=C/c2ccc3c(c2)OCO3)cc1	112%	73.3%	108%	90.5	102	96	115%	103%	115%	93%	91.6%	104%	95.8%	96.7	101	82.8	100%	76.3%	89.1%	107
Cc1ccc(C(=O)NC2c3ccccc3Oc3ccccc32)cc1	88.2%	14.3%	53.2%	58.4	74.9	64.1	24.8%	61.3%	57.7%	36%	39.6%	23.4%	34.9%	49	56.5	53.4	62.7%		45%	61.4
O=C(CCl)N1CCN(C/C=C/c2ccccc2)CC1	110%	88.1%	83%	100	86.4	87.7	105%	104%	85.8%	90.1%	86.3%	79.2%	92.6%	95.2	90.7	89		76.6%	2.58% (active)	94.4
Oc1ccc(O)cc1	105%	98.1%	102%	109	135	106	114%	90.1%	97.8%	108%	101%	97.7%	102%	115	99.1	89.2		103%	92.6%	112
O=[N+]([O-])c1ccc(-c2ncc(-c3ccc(Br)cc3)o2)cc1	112%	97.3%	125%	119	106	107	98.3%	101%	74.1%	109%	96.5%	98.3%	122%	99.9	95.8	89.8	89.4%	93.3%	104%	114
N/N=C(/Cc1ccccc1)NNC(N)=S	106%	103%	95.4%	111	112	97.4	105%	98.5%	92.3%	93.5%	97.5%	95.7%	87.7%	105		88.3	97.3%	101%	94.5%	
